Screening data: PubChem BioAssay, National Center for Advancing Translational Sciences (NCATS)
The list is not random: actives were taken first. Their share in the collection is about 3.3%.
FBPA Giardia inh: blocks Giardia fructose-bisphosphate aldolase activity; A8B2U2; purified Giardia FBPA; Potency, µM (titrated, usually from 59.6 µM), for the others: at the highest dose activity, negative = inhibition, actives largely listed as inhibitors; hit rate 0.71% among 290,000; AID 2451; note: nearly all actives have a fitted effect of over 55% in size
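Giardia FBPA (40 nM reagent) was preincubated 10 min at RT with compound (up to 57.5 uM final), then substrate plus GAPDH/TPI/NAD/arsenate coupling system with diaphorase/resazurin was added; resorufin fluorescence (525/598 nm) was read after 20 min.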
Tb PYK inh: T. brucei pyruvate kinase inhibition. hit rate 0.12% among 410,000. Q57TT1. Potency, µM (top dose mostly 76.8 µM), inactives show top-dose activity, negative = inhibition, actives largely listed as inhibitors. TbPYK enzyme, Kinase-Glo Plus ATP luminescence, 45 min; note: nearly all actives have a fitted effect of over 50% in size
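Enzyme and substrate buffer are dispensed first and compound is pin-transferred. ADP at 130 uM final then starts the reaction, which runs 45 min at room temperature. Detection reagent is added for 10 min before luminescence is imaged.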
Sm TGR block: S. mansoni TGR enzyme inhibition | hit rate 3% among 360,000 | purified TGR, DTNB reduction, TNB absorbance 405 nm | Potency, µM (series often up to 114 µM), inactives show at the top dose activity change, negative = inhibition, hits mostly inhibitors | AID 485364; note: nearly all actives have a fitted effect of over 60% in size
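TGR 20 nM + NADPH 100 uM (dispensed conc.), cpd preinc 15 min RT; start with NADPH (500 uM addition) then DTNB (15 mM addition). Kinetic TNB absorbance, 405 nm filter. Four-parameter Hill fit across titration.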
LmPK inhibitor: blocks Leishmania mexicana pyruvate kinase activity. Q27686. purified LmPK, Kinase-Glo ATP luminescence, 1 h. Potency, µM (series often up to 57.5 µM), for inactives: at the highest dose activity change, negative = inhibition, usual class: inhibitors. hit rate 0.37% among 290,000. AID 1721
Target sequence (Q27686 whole entry, looked up): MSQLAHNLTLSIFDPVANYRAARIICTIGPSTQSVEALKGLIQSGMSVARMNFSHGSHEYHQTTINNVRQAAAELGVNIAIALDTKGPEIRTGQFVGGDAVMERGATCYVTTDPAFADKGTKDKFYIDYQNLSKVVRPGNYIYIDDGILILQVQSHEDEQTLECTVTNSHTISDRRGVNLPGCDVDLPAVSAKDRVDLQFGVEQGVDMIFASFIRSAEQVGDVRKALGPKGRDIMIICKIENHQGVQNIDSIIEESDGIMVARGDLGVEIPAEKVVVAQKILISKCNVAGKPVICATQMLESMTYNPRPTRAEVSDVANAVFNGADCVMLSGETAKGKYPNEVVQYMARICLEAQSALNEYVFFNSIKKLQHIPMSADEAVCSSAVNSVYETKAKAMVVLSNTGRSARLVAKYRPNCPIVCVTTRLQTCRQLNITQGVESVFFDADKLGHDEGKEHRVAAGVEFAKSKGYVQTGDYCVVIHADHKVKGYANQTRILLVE
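0.1 nM LmPK, 0.5 mM PEP, 0.1 mM ADP; 50 mM imidazole pH 7.2, 7 mM MgCl2, 50 mM KCl; 1 h RT. Kinase-Glo luminescence readout, normalized to no-enzyme (full inhibition) and uninhibited wells.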
RE007 growth inh: less growth of the S. pombe RE007 Vpr strain; S. pombe RE007 Vpr strain, BacTiter-Glo ATP luminescence, 24 h; Potency, µM (titrated, usually from 92.2 µM), inactives show at the top dose activity change, negative = less growth, usual class: inhibitors; AID 651644; hit rate 0.21% among 360,000; active = well fitted falling curve with a large enough effect; inconclusive = small, poorly fitted or top-dose-only effect; inactive = no such curve, though single readings can be large or run the other way; note: nearly all actives have a fitted effect of over 50% in size
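Fission yeast RE007 carrying one integrated HIV-1 vpr copy, seeded at OD 0.01 in PMG+AL medium with 23 nL pinned compound. Grown 24 h at 30 degrees; viability read by BacTiter-Glo luminescence after 5 min.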
An asterisk follows results filed as active; ? = inconclusive; / = no result given; [ ] = another dose, or the depositor's remark. Unless noted, calls come from the whole dose curve; as a rule, active = well fitted curve in the direction sought with a large enough effect; inconclusive = small, poorly fitted or top-dose-only effect, or another doubt; inactive = no such curve, though single readings can be large; an effect the other way counts as inactive or inconclusive. % is set by controls: 0 for no effect and ±100 for the full control effect; potency is the fitted concentration of half-maximal effect.

SMILES | FBPA Giardia inh | Tb PYK inh | Sm TGR block | LmPK inhibitor | RE007 growth inh
N=C1/C(=C/c2ccc(OCc3ccccc3F)cc2)C(=O)N=C2SC(CC(=O)N3CCOCC3)=NN12 | 7.2% | 4.0% | -14.1% | 0.4% | -13.0%
N#CCSc1ccc(-c2nc3ccccc3[nH]2)cn1 | -11.6% | 0.4% | -1.5%[57.1 µM] | 25.1µM* | -29.2%
Cc1nc2c(c(=O)n1Cc1ccccc1Cl)c1nc3ccccc3nc1n2Cc1ccco1 | -8.9% | / | 2.82µM* | -4.0% | /
Cc1nnc(SCC(=O)NC(=O)NCc2ccco2)s1 | 0.0% | 1.9% | -10.7% | 7.6% | -3.8%
Cc1ccc(CNC(=O)c2sc3nc4n(c(=O)c3c2C)CCCC4)cc1 | / | -1.8% | 56.2µM* | / | /
Cc1oc(-c2ccccc2)nc1CS(=O)CC(=O)NC1CCCCCC1 (configuration not stated) | / | 0.0% | 7.08µM* | -7.0% | 4.0%
CCOC(=O)C1CCN(C(c2cccc(F)c2)c2c(O)cc(C)n(CCOC)c2=O)CC1 (configuration not stated) | / | 2.7% | 17.8µM* | / | /
CN(Cc1ccccc1)C1CC(=O)N(c2ccc(C(=O)O)cc2)C1=O (configuration not stated) | 3.3% | 8.4% | 20µM* | 0.0% | 0.7%
CCC1C2CC3C4N(C)c5ccccc5C45CC(C2C5O)N3[C@@H]1O (some centres not stated) | -2.9% | 1.2% | -9.7% | -1.7% | -4.1%
Cc1ccnc(NC(=O)c2cccc(S(=O)(=O)N3CCN(c4ccc(F)cc4)CC3)c2)c1 | / | -3.3% | 0.7% | / | 1.5%
c1ccc(-c2nnc(CN3CCCc4ccccc43)o2)cc1 | -26.0% | 0.5% | 39.8µM* | -0.1% | -13.6%
COc1ccc(NS(=O)(=O)c2ccc3c(c2)CC(C)N3C(=O)C2CCC2)cc1OC (configuration not stated) | / | -13.1% | -1.4% | / | /
Cc1ccc2c(c1)C1CN(C)CCC1N2C(=O)Nc1ccc(Cl)cc1 (configuration not stated) | -0.7% | 6.1% | 0.0% | 0.4% | -4.4%
Cc1ccc(NNC(=O)c2cc(C(C)(C)C)nn2Cc2ccccc2)cc1 | -14.6% | 3.8% | 44.7µM* | 3.7% | 4.5%
S=C(NCc1ccncc1)Nc1ccc(Br)cc1 | 6.5% | -1.7% | 28.2µM* | -3.5% | -14.8%
CC(=O)c1ccccc1OC(=O)c1ccco1 | 0.7% | 1.5% | 41.5% | -2.4% | -4.4%
O=C(c1ccccc1F)N1c2nc(-c3ccco3)nn2C2(CCCCC2)[C@@H]2CCCC[C@@H]21 | / | -19.0% | 10µM* | / | /
Cc1oc(-c2ccc(Cl)cc2)nc1CS(=O)CC(=O)N1CCC2(CC1)OCCO2 (configuration not stated) | -4.6% | -3.3% | 20µM* | 1.5% | -10.7%
CCOC(=O)CC1=C(C(=O)OCC)C(c2cccs2)C(C#N)=C(N)O1 (configuration not stated) | 1.0% | -13.2% | 0.9% | -0.6% | -2.9%
COc1ccc(-c2cc(C(F)(F)F)nc(SCCC(=O)Nc3cc(C)ccc3O)n2)cc1 | / | -0.1% | 6.7% | / | /
CCN(CC)C(=O)C1CCCN(C(=O)c2cc(COc3ccc4ncccc4c3)on2)C1 (configuration not stated) | / | 6.8% | -4.8% | -8.5% | -2.5%
O=C(c1ccco1)N1CCN(Cc2c(Cl)cccc2Cl)CC1 | 5.5% | 0.3% | -11.1% | 2.9% | 14.9%
S=c1[nH]cc(-c2ccccc2)n1-c1ccccc1 | -5.2% | ? | -14.4% | 3.16µM* | 27.7%
O=C(CN1CCN(c2ncccn2)CC1)N1CCc2ccccc21 | 3.0% | 5.7% | 3.1% | -2.3% | -14.6%
Fc1ccc(-n2c(-c3ccc4ccccc4n3)n[nH]c2=S)cc1Cl | -5.9% | -26.5% | 4.5% | 7.8% | 16.1%
SMILES | FBPA Giardia inh | Tb PYK inh | Sm TGR block | LmPK inhibitor | RE007 growth inh
Cc1ccc(SCC(=O)Nc2ccc(S(=O)(=O)Nc3nccs3)cc2)cc1 | 16.0% | -11.2% | -22.9% | 0.2% | 16.6%
O=[N+]([O-])c1ccc(S(=O)Cc2ccccc2)c([N+](=O)[O-])c1 (configuration not stated) | / | 3.1% | / | / | 5.62µM*
Nc1ncc(Br)cc1N=Cc1ccccc1 | 1.12µM* | -4.9% | ? | -2.8% | 17.9%
C=CSc1sc(Cl)c(N2CCOCC2)c1[N+](=O)[O-] | 0.5% | -1.4% | / | 0.8% | 7.7%
CCOC(=O)N1CCC(NC(=O)CS(=O)(=O)Cc2nc(-c3ccccc3Cl)oc2C)CC1 | -1.9% | -0.7% | -32.5% | -0.6% | -8.8%
CCc1nc2ccc(C(=O)NC3CCN(Cc4ccccc4)CC3)cn2c1N(CC)Cc1cccc(Br)c1 | / | -6.6% | / | / | -20.0%[18.4 µM]
O=C(Oc1ccc(N(C(=O)c2ccncc2)S(=O)(=O)c2ccc(Cl)cc2)cc1)c1ccncc1 | -4.8% | -11.1% | 17.8µM* | -3.8% | -5.7%
CCOc1cccc(/C=N/NC(=O)c2cc(C3CC3)[nH]n2)c1O | -26.4% | -9.7% | -27.5% | 1.6% | -8.1%
COc1ccc(-n2c(=O)c(-c3ccc(F)cc3)nc3cnc(N4CCNCC4)nc32)cc1 | 0.3% | / | / | / | /
CN1C(=O)C(=Cc2ccccc2Oc2ccc(Cl)c(F)c2)C(=O)N(C)C1=O | 0.5% | ? | 31.6µM* | -5.6% | -10.9%
COc1ccc(CCN2C(=O)CC(Nc3ccc(N4CCOCC4)cc3)C2=O)cc1OC (configuration not stated) | 11.0% | -18.9% | 20µM* | 0.6% | 4.2%
CCOC(=O)C1=CC[C@@H](c2ccco2)N(S(=O)(=O)c2ccc(C)cc2)[C@H]1C(=O)OCC | / | 4.1% | 31.6µM* | / | -3.8%
CCN(C(=O)CSc1nnc(-c2cc(OC)c(OC)c(OC)c2)o1)c1ccccc1 | / | -1.8% | 20µM* | / | /
CC/C(=C\c1oc2cc3ccccc3cc2[n+]1CC)Nc1ccccc1 | ? | 3.4% | 20µM* | -0.1% | 4.0%
NC(Cc1c[nH]c2ccc(OCc3ccccc3)cc12)C(=O)O (configuration not stated) | -15.8% | -4.7% | 11.2µM* | -7.5% | -13.5%
Cc1ccc(S(=O)(=O)/N=C2\C=C(Nc3cccc(C(=O)O)c3)C(=O)c3ccccc32)cc1 | 0.251µM* | -13.8% | -31.2% | -11.1% | -23.7%
CC(Sc1nnc(Cc2cccs2)n1C1CCCCC1)C(=O)NCc1ccco1 (configuration not stated) | 1.1% | 0.9% | 50.1µM* | 2.3% | 1.6%
CCOc1cccc(C2C(C(=O)c3ccc(C)o3)=C(O)C(=O)N2c2nnc(C)s2)c1 (configuration not stated) | / | 13.6% | / | / | -3.0%
Cc1cccnc1NCc1ccc(O)c2ncccc12 | ? | -2.8% | 0.282µM* | 5.6% | -20.1%
O=C(CCN1CCC(c2ccccc2)C1)c1ccc2c(c1)OCCO2 (configuration not stated) | -5.9% | -18.8% | 0.1µM* | -0.6% | ?
CC(=O)c1ccc(OCc2cc(C(=O)N3CCC(c4ccncc4)CC3)no2)cc1 | 5.0% | 1.2% | 44.7µM* | 0.6% | -7.3%
Nc1ccc(-n2cc(-c3ccccc3)[nH]c2=S)cc1 | 21.6% | 2.51µM* | 12.2% | ? | 11.5%
CCC1=NNc2cccc3c(OC)ccc1c23 | ? | / | 10µM* | ? | /
O=C1CC(NCc2ccc(F)cc2)C(=O)N1c1ccccc1 (configuration not stated) | 1.0% | 1.9% | / | 3.3% | -10.2%
